62 compounds from publication PMC4336329 (PLoS ONE, 2015) can be followed below.

Among all 310,000 compounds or so, about 14,000 (4.5%) showed an effect of 50% or more. Effects have a minus sign here. For the sample, strong results were picked, then their nearest neighbours and some compounds at random.
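Further: peak tail current of the secondary pulse compared with the same well before compound.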

Sequence of human ether-à-go-go-related gene (hERG) potassium channel (Q12809 whole entry, looked up): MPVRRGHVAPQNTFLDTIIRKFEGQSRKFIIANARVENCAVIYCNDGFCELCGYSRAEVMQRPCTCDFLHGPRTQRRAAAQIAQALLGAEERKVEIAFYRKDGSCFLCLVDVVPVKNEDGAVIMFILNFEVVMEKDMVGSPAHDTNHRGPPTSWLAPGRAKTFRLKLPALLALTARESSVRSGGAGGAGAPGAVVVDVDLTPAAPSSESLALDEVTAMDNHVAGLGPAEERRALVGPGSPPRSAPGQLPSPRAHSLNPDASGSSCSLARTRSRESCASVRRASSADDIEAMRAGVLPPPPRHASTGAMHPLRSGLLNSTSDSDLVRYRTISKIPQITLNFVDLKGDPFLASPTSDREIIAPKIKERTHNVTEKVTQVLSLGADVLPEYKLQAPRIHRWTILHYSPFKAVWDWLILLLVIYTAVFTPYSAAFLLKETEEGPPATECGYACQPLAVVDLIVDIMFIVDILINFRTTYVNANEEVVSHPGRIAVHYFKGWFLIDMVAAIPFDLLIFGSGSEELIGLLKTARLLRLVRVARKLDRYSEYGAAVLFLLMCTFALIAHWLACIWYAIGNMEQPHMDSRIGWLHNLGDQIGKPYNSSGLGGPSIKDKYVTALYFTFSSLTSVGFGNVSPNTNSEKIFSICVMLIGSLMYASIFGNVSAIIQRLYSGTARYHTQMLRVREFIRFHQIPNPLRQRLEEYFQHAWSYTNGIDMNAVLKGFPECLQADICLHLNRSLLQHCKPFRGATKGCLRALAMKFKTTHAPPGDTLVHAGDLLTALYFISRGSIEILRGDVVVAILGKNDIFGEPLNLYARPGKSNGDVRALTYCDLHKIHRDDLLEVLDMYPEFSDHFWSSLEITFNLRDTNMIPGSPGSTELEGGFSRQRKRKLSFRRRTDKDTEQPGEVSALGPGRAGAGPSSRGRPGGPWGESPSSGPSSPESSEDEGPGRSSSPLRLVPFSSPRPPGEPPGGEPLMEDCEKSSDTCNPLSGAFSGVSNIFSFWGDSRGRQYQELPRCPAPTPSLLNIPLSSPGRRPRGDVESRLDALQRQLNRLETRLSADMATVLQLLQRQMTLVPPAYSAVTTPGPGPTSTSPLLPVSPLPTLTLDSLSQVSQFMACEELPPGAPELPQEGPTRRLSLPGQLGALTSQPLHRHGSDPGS

This assay addresses human ether-à-go-go-related gene (hERG) potassium channel (human, UniProt Q12809). Description: primary screen, population patch clamp on CHO cells stably expressing hERG; higher = less effect of the substance.
Take `O=C(C1CCC1)N1CCN(S(=O)(=O)c2ccc(Br)cc2Cl)CC1`: the “hERG current change (%, negative = inhibition) at 10uM” value is recorded as -21.8%. As to `O=C(CSc1nc2ccccc2c(=O)n1Cc1ccco1)NCCN1C(=O)CSC1=O`, the “hERG current change (%, negative = inhibition) at 10uM” value is given as -61.4%. In the case of `COc1cccc(N(CC(=O)NC(C)c2ccccc2)S(C)(=O)=O)c1` (centres unmarked) it was 22.3%; in that of `CN(C)CCCn1c2c(c(SCC(=O)Nc3ccc4c(c3)OCO4)nc1=O)CCC2`, -10.7%; in that of `COc1ccc(CNCc2cc(OC)ccc2OC)cc1.O=C(O)C(=O)O`, -30.3%. `Cc1cc(N)n2ncc(-c3cccc(Br)c3)c2n1`: the “hERG current change (%, negative = inhibition) at 10uM” value was found to be -2.75%. Next, `CCC(C)[C@H](NC(=O)OC(C)(C)C)C(=O)N/N=C/c1ccc2cc(OC)ccc2n1` (some centres unmarked): -13.7%. As for `CCCCCC(=O)Nc1cccc(C2=NOC3(C2)C[C@H](C(N)=O)N(C(=O)CCCCC)C3)c1` (some centres unmarked), the “hERG current change (%, negative = inhibition) at 10uM” value is -70.7%. Consider `O=C(CN1CCN(S(=O)(=O)c2ccc(F)cc2)CC1)NC1CCCC1`, for which the “hERG current change (%, negative = inhibition) at 10uM” value stood at -8.45%. Next, `COc1ccc(-n2ncc3c2CC(C)(C)CC3NC(=O)CCC2=NNC(=O)CC2)cc1` (centres unmarked): 15.8%; `CNC(=O)c1ccsc1NC(=O)c1ccc(Cl)s1`: -0.512%. In the case of `Cc1ccc(NC(=O)CN2CCC(C(=O)c3ccc(F)cc3)CC2)cc1` it was -72.5%; in that of `CCCc1cc(NCCN(C)C)n2c(nc3ccccc32)c1C#N`, -7.73%; in that of `COc1ccc(-n2nc(C(=O)c3cccs3)cc(-c3nc4ccccc4[nH]3)c2=N)cc1`, -4.53%. In the case of `O=C(c1cc(-c2ccc(O)cc2)on1)N1CCCc2ccccc21`, the “hERG current change (%, negative = inhibition) at 10uM” value was -29.5%. On to `COc1ccccc1NC(=O)Nc1nc(CC(=O)Nc2ccc(F)cc2)cs1`, for which the “hERG current change (%, negative = inhibition) at 10uM” value is given as -1.25%.

As for `CCOc1ccc(-c2nnc(SCC(=O)N(CC)CC)n2N)cc1`, the “hERG current change (%, negative = inhibition) at 10uM” value stood at 5.1%. For `COc1ccc(NC(=O)COC(=O)CNS(=O)(=O)c2ccc(F)c(F)c2F)cc1OC`, the “hERG current change (%, negative = inhibition) at 10uM” value is 21.3%.

As to `CCOC(=O)c1ccccc1NC(=O)CN(c1ccccc1)S(=O)(=O)N(C)C`, the “hERG current change (%, negative = inhibition) at 10uM” value is recorded as -19.9%.

Take `Cc1ccccc1CNC(=O)C1CCC(=O)N(Cc2cccc(F)c2)C1` (centres unmarked): the “hERG current change (%, negative = inhibition) at 10uM” value was -8.38%. Next, `Cc1ccc(CNC(=O)CN2C(=O)NC3(CC(C)CC(C)(C)C3)C2=O)cc1` (centres unmarked): -3.14%; `CCCCNC(=S)N/N=C/c1ccccc1F`: 2.81%. Next, `NNC(=O)COc1ncn(-c2ccccc2)n1`: 18%; `COC(=O)c1scc(C)c1-n1ccc(C(=O)C(=O)N(C)C)c1`: 5.31%; `COc1ccccc1NC(=O)C(C)NS(=O)(=O)c1ccc(Cl)cc1` (centres unmarked): -0.716%. For `COc1ccc(-c2cc(C(=O)N3CCN(S(=O)(=O)c4ccccc4)CC3)[nH]n2)cc1`, the “hERG current change (%, negative = inhibition) at 10uM” value is recorded as 8.23%.

On to `CN(C)CCCN(C(=O)COc1ccc(Cl)cc1)c1nc2ccc(F)cc2s1.Cl`, for which the “hERG current change (%, negative = inhibition) at 10uM” value was -21.4%. Next, `Cc1ccccc1OCC(O)CN1CCN(c2ccc(Cl)cc2)CC1` (centres unmarked): -66.3%.

Regarding `Nc1ccc(C(=O)N/N=C2\CCCc3c2[nH]c2ccccc32)cc1`, the “hERG current change (%, negative = inhibition) at 10uM” value is 16.2%. Take `Cn1cc(CN2CCC(C(=O)N3CCCC3)CC2)c(-c2ccccc2F)n1`: the “hERG current change (%, negative = inhibition) at 10uM” value came out at -4.8%. Take `Cc1noc(C)c1COc1ccc(C(=O)N(C)CCOc2ccccc2)cc1`: the “hERG current change (%, negative = inhibition) at 10uM” value turned out to be -26.2%.

Regarding `CCN1CCC(CNCc2cn(-c3ccc(OC)cc3)nc2-c2ccccc2Cl)C1` (centres unmarked), the “hERG current change (%, negative = inhibition) at 10uM” value turned out to be -9.43%.

Consider `CC(C)CCC(O)(CCC(C)C)C(=O)NNc1ccccc1`, for which the “hERG current change (%, negative = inhibition) at 10uM” value was -0.649%. For the compound `COc1cccc2cc(C(=O)NCc3ccccc3Cl)c(=O)oc12`, the “hERG current change (%, negative = inhibition) at 10uM” value is 6.78%. Turning to `OC(CN1C2=NCCN2c2ccccc21)c1ccc(Br)cc1` (centres unmarked), the “hERG current change (%, negative = inhibition) at 10uM” value is recorded as -71%. Next, `COc1ccc(N2CCN(S(=O)(=O)CCNC(=O)C3CCCCC3)CC2)cc1`: 5.98%; `CCN(CC)CCNc1ccc(Cl)cc1[N+](=O)[O-].Cl`: -61.6%. For `COc1cccc(C2C(=O)c3ccccc3C2=O)c1`, the “hERG current change (%, negative = inhibition) at 10uM” value is listed as 16.9%.

For `Cn1c(SCC(=O)O)nnc1-c1cccc(NC(=O)c2cccc3ccccc23)c1`, the “hERG current change (%, negative = inhibition) at 10uM” value is recorded as 7.15%. Next, `Cc1cc(C)c(C)c(S(=O)(=O)Nc2ccccc2C(=O)NCCCN2CCOCC2)c1C`: -88.5%. In the case of `Cc1ccc(S(=O)(=O)N(C)C)cc1NC(=O)COC(=O)Cc1ccsc1` it was -79%; in that of `COc1cc(CNCc2ccccc2)ccc1OCC(O)c1ccccc1.O=C(O)C(=O)O` (centres unmarked), -24.9%. Next, `COc1ccc(NC(=O)c2cc([N+](=O)[O-])ccc2N2CCCCC2)cc1`: 4.86%. Take `CC1CN(C(=O)N2CCCCC2)CCN1C(=O)N1CCCCC1` (centres unmarked): the “hERG current change (%, negative = inhibition) at 10uM” value is given as 16.9%. In the case of `NC(=O)C1CCN(CCC(=O)Nc2ccc(F)c(F)c2)CC1` it was 11.1%; in that of `O=C(c1ccco1)N1CCN(Cc2nc(Cc3ccccc3)no2)CC1`, -8.87%. In the case of `CC1=NN(C(=O)c2ccccc2Cl)C(O)(c2cccnc2)C1` (centres unmarked) it was 17.8%; in that of `COCCn1cc(C(=O)c2cc(Br)ccc2O)cc(C#N)c1=O`, 2.45%; in that of `Cc1ccc(NP(=O)(c2ccccc2)c2nc3ccccc3s2)cc1` (centres unmarked), 3.27%. Next, `O=C(O)c1ccccc1S(=O)(=O)NCC(O)COC1CCCCC1` (centres unmarked): -2.65%; `O=c1[nH]c2ccccc2n1CCCN1CCC(n2c(=O)[nH]c3cc(Cl)ccc32)CC1`: -65.5%. Turning to `O=C(COc1ccc(S(=O)(=O)N2CCCC2)cc1)NCc1cccnc1`, the “hERG current change (%, negative = inhibition) at 10uM” value is recorded as -3.42%. With `CCNC(=O)COc1ccc(-c2ccccc2)cc1`, the “hERG current change (%, negative = inhibition) at 10uM” value is on record as -19.4%. Next, `CC(C)(C)C1CCc2c(C(=O)NNC(=O)/C=C/C(=O)O)csc2C1` (centres unmarked): 10.3%; `O=C(NCC1CCCO1)C(c1ccncc1)N(Cc1ccc(F)cc1)C(=O)CN1C(=O)c2ccccc2S1(=O)=O` (centres unmarked): -58.3%. In the case of `O=C(c1cncc(Br)c1)N1CCN(c2ccc([N+](=O)[O-])cc2)CC1` it was -77%. In the case of `Cc1oc(-c2cccc(C(F)(F)F)c2)nc1CN1CCC[C@H]1CO` it was -35%; in that of `CC(=O)c1ccc(OCC(O)CN2CCN(CCO)CC2)cc1.Cl` (centres unmarked), 9.1%; in that of `COc1ccccc1N1CC(C(=O)OCc2nc(N)nc(Nc3ccccc3)n2)CC1=O` (centres unmarked), -15.8%. In the case of `Cc1ccc(NC(=O)C2C3C=CC4(O3)C2C(=O)N(CCCN2CCCCC2)C4C(=O)NC2CCCCC2)cc1Cl` (centres unmarked), the “hERG current change (%, negative = inhibition) at 10uM” value is 16.3%. In the case of `CCOc1ccccc1N1CC(C(=O)N(C)Cc2cccnc2)CC1=O` (centres unmarked) it was 15%; in that of `OCCC1CN(Cc2cnc(-c3ccc(Cl)cc3)nc2)CCN1C1CCCCC1` (centres unmarked), -73.6%.
